Measured values published in PubChem BioAssay (NCI).
The panel holds about 83,000 compounds, 20% with a hit somewhere; the sample as a whole holds those more often.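 Compound tested at a single concentration for 48 hours in 96-well plates; a percent growth value below 10 was scored as active.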 A number with no mark means an inactive call. The source made the active and inactive calls.

System: HL-60(TB) leukemia
Test: NCI-60 one-dose screen, 48 h (100 = growth as untreated, 0 = no growth, -100 = all killed)
Conditions: 10 µM unless noted

Compound	growth
C[C@H](Nc1nc(NCCc2ccccc2)nc2ccccc12)c1ccccc1	-48.2% (active)
N=C1N=C(SCc2nc3ccccc3[nH]2)NC(=O)/C1=C/c1ccc(Cl)cc1	102%
CCCCCCCCCCCCCCCCCCCC(=O)NCCc1c[nH]c2ccc(OC(=O)CCCC(=O)OCCOOCCOOCCOOCCOOCCOOCCOOCCOOCCOOCCOOCCOOCCOOCCOC)cc12	-29.3% (active)
O=C(N/N=C/c1c[nH]c2ccccc12)Nc1ccccc1Cl	0.912% (active)
S=C(Nc1ccc(OCc2nc3ccc(Cl)cc3[nH]2)cc1)NC1CCCCC1	-37.1% (active)
Nc1n[nH]c2cccc(C#Cc3cccc(NC(=O)Nc4cc(C(F)(F)F)cc(C(F)(F)F)c4)c3)c12	-9.4% (active)
COc1ccc(NC(=O)CSc2nnc(-c3ccc(-c4nc5ccccc5[nH]4)cc3)o2)cc1	43.5%
COc1ccc(SC2c3cc(OC)ccc3Oc3nc(N)c(C#N)c(N)c32)cc1 (stereo not drawn)	64.7%
COc1ccc2c(c1)C(Sc1ccc(Br)cc1)c1c(nc(N)c(C#N)c1N)O2 (stereo not drawn)	78%
O=C(NC(=S)N1CCN(c2ncnc3c2cnn3-c2ccccc2)CC1)c1ccc(F)cc1	64.8%
CCN(C(=O)CN1C(=O)/C(=C/c2ccco2)SC1=S)C1CCS(=O)(=O)C1 (stereo not drawn)	92.4%
O=C(CSc1nnc(-c2ccc(-c3nc4ccc(Cl)cc4[nH]3)cc2)o1)Nc1ccccc1	42.1%
COc1ccc(/C(CSc2nnc(-c3c[nH]c4ccccc34)n2-c2ccccc2)=N/O)cc1	3.87% (active)
Cc1ccc(C(=O)NN2C(=O)/C(=C/C=C/c3ccc([N+](=O)[O-])o3)SC2=S)cc1	2.23% (active)
Cc1ccc(-c2cc(-c3cc4ccccc4nc3Cl)[nH]c(=O)n2)cc1	-32.7% (active)
O=C(CSc1nc2sc3c(c2c(=O)n1-c1ccc(Cl)cc1)CCCC3)NNC(=O)c1ccc(Br)cc1	91.1%
CC(=O)c1c2c(c3ccc4c5ccccc5ccc4n13)C(=O)c1ccccc1C2=O	94.2%
COc1ccc(/C=N/NC(=O)Cn2nc(Cc3ccc(OC)cc3)c3onc(C)c3c2=O)cc1	27.6%
CCOC(=O)c1ccc(NC(=O)CSC(CC(=O)c2sc(Nc3ccccn3)nc2C)c2ccccc2F)cc1 (stereo not drawn)	2.8% (active)
CN1C(=O)N(C)C2SC(N/N=C/c3ccc(F)cc3)=NC21 (stereo not drawn)	-4.65% (active)
O=C(/C=C/c1ccc(-c2ccccc2)cc1)c1nc2ccccc2n1Cc1ccc(F)cc1	21.1%
C#CCN(C)CCCOc1ccc(N(CC)C(=O)c2cc(C(C)C)c(O)cc2O)cc1Cl	-63.8% (active)
NS(=O)(=O)c1cccc(Nc2nc(SCC(=O)c3ccc(F)cc3)nc3ccccc23)c1	6.93% (active)
Clc1ccc(-c2nc3c4c(-c5ccccc5)c(-c5ccccc5)n(Cc5ccccc5)c4ncn3n2)cc1	-27.7% (active)
CN(C)CCCNC(=O)c1cc(NC(=O)c2cc(NC(=O)c3ccc(C#Cc4ccccc4)cc3)cn2C)cn1C	-69.6% (active)

Compound	growth
COc1cc(-c2cc(-c3cccc(OCC(=O)O)c3)[nH]c(=O)c2C#N)cc(OC)c1OC	80.6%
Cc1ccc(Cl)cc1NC(=O)Nc1nc2ccc([N+](=O)[O-])cc2s1	1.69% (active)
NC(=O)c1ccc(-c2ccc3ncnc(N4CCc5cc(F)c(Cl)cc54)c3c2)cn1	64.9%
COc1cccc(/C=C/c2nc3ccccc3c(=O)n2CC(=O)Nc2ccc(Cl)cc2)c1	115%
CC1(C)CC[C@]2(C(=O)Nc3ccc(F)cc3)CC[C@]3(C)C(=CCC4[C@@]5(C)C[C@@H](O)[C@H](O)[C@@](C)(CO)C5CC[C@]43C)C2C1 (stereo partly drawn)	-11.7% (active)
COc1cc2cc(C(=O)N3C[C@@H](CCl)c4c3cc(OC(=O)N(CCC(=O)N3CCN(C)CC3)C3CCCCC3)c3ccccc43)[nH]c2c(OC)c1OC	-55.9% (active)
O=C(NC(=S)N1CCN(c2ncnc3c2cnn3-c2ccccc2)CC1)c1ccc(Br)cc1	90.8%
O=C(Nc1ccc(Br)cc1)Nc1ccc(-c2ccc3c(c2)NC(=O)/C3=C\c2ccc[nH]2)cc1	33.4%
C#CCOc1cc(N(CC)CC)ccc1C(C(=O)NC(C)(C)C)N(C(=O)C1CCc2cc(F)ccc2O1)c1ccccc1F (stereo not drawn)	-13.5% (active)
O=C(Nc1ccc(Cl)c(C(F)(F)F)c1)N1CCN(c2cc(-c3cn(-c4ccccc4)nc3-c3cccc(O)c3)ccn2)CC1	-34.3% (active)
O=C(c1cc2cc(OCCCN3CCC3)ccc2[nH]1)N1C[C@@H](CCl)c2c1cc(OCc1ccccc1)c1ccccc21	-33.7% (active)
O=Cc1cncc(-c2ccc3ncnc(N4CCc5cc(F)c(Cl)cc54)c3c2)c1	44.3%
O=C1Nc2cc(-c3ccc(NC(=O)c4cccc([N+](=O)[O-])c4)cc3)ccc2/C1=C/c1ccc[nH]1	106%
O=C(Nc1ccc(I)cc1F)c1cc(-c2ccc(F)cc2F)ccc1O	-30.4% (active)
CC12CC[C@@H]3[C@]4(C)COC(c5cn[nH]c5-c5ccc(Br)cc5)O[C@@H]4CC[C@@]3(C)[C@@H]1CC(C1=CCOC1=O)O2 (stereo partly drawn)	27.2%
[2H]C([2H])([2H])Oc1ccc2ncc(C#Cc3cncc(C(=O)Nc4ccc(CN5CCN(C)CC5)c(C(F)(F)F)c4)c3)n2n1	-60.4% (active)
CCCCSc1nc(Nc2ccc(/C(C)=N/NC(N)=S)cc2)c(C#N)c(-c2ccccc2)n1	79.3%
C=Cn1cc(C(=O)O)c(=O)c2cc(F)c(N3CCN(c4nccc(-c5nccs5)n4)CC3)cc21	-24.7% (active)
Clc1ccc(CNc2nc(SCCN3CCOCC3)nc3c2cnn3CC(Cl)c2ccc(Br)cc2)cc1 (stereo not drawn)	-9.78% (active)
COc1ccc(C(=O)Nc2sc3c(c2C#N)CCC(=O)C3)cc1C(F)(F)F	-12% (active)
Nc1nc(Nc2ccc(Cl)cc2)nn1Cc1cccc(Br)c1	34.5%
COc1cc(CNC(=O)/C=C/c2ccc3c(c2)OCO3)ccc1OCc1cn(-c2ccc([N+](=O)[O-])cc2)nn1	97%
CN(C)c1nc(NCCNS(=O)(=O)c2ccc(C(=O)/C=C/c3ccc(F)cc3)cc2)nc(Nc2ccc(F)cc2)n1	-38.7% (active)
C[C@@H]1[C@H]2C[C@@H](C[C@H]1NCc1nc3ccccc3n1C1CCCCCC1)C2(C)C	15%
O=C1NC(=NC23CC4CC(CC(C4)C2)C3)N/C1=C\c1ccc2ncoc2c1	-8.15% (active)

Compound	growth
CC1(C)CC[C@]2(C(=O)O)CC[C@]3(C)C(=CCC4[C@@]5(C)C[C@@H](O)[C@@H]6OC(c7ccco7)OC[C@@]6(C)C5CC[C@]43C)C2C1 (stereo partly drawn)	13.5%
N#Cc1c(-c2ccc(F)cc2)nc(SCc2ccc(F)cc2)nc1N1CCNCC1	-7.81% (active)
O=C(O)c1cccc(-c2ccc(/C=N/NC(=O)c3[nH]c4ccc(Br)cc4c3-c3ccccc3)o2)c1	88.5%
CCOC(=O)c1ccc(Nc2nc(NN)nc(-c3ccc(F)cc3)c2C#N)cc1	88%
CC(=O)OC[C@@]1(C)C2CC[C@]3(C)C(CC=C4C5CC(C)(C)CC[C@]5(C(=O)Nc5ccc(F)cc5)CC[C@]43C)[C@@]2(C)C[C@@H](OC(C)=O)[C@@H]1OC(C)=O (stereo partly drawn)	27.9%
O=C(NN1C(=O)/C(=C/C=C/c2ccc([N+](=O)[O-])o2)SC1=S)c1cccc(O)c1	-2.32% (active)
COc1ccc2[nH]cc(-c3cc(N)n4nc(-c5c[nH]c6ccccc56)cc4n3)c2c1	-44.7% (active)
O=C1c2cccc3c(N4CCN(c5ccccc5)CC4)ccc(c23)C(=O)N1c1cccc(-c2nn(-c3ccccc3)cc2-c2nc3ccccc3s2)c1	98.5%
C[C@H](NC(=O)c1ccc2c(-c3ccc(C(F)(F)F)cc3)cccc2c1)c1ccccn1	23%
O=C(NO)c1ccc(CNC(=O)[C@H]2Cc3c([nH]c4ccccc34)[C@H](c3ccc(Cl)cc3)N2)cc1	4.62% (active)
COc1ccccc1/C=C/c1cccc(NC(=S)NCCCCN(C)C)c1	-41.7% (active)
COc1cccc(-c2ccnc(/N=C(\N)Nc3ccc(S(=O)(=O)Nc4nc(C)cc(C)n4)cc3)n2)c1	91.9%
COc1ccc(C(=O)/C=C/c2ccc(OC)c(OCc3ccccc3)c2)cc1OC	2.91% (active)
O=C(CNc1nc(-c2ccccc2)cs1)Nc1ccc([N+](=O)[O-])cc1Cl	21.9%
N#Cc1c(-c2ccc(Cl)cc2)nc2n[nH]c(-c3ccc(Cl)cc3)c2c1-c1cccs1	23.7%
CCN(CC)c1ccc(/C=N/Nc2nc(-c3ccc(Br)cc3)cs2)c(O)c1	35.6%
Cc1cc(C(NC(=O)CCCCCNc2cccc3c2C(=O)N(C2CCC(=O)CC2=O)C3=O)c2cccc(N(C)C)c2)c(O)c2ncccc12 (stereo not drawn)	-15.3% (active)
CC1=C2C(=C[C@@](C)(CO)[C@@H]2O)/C(=N\N)[C@](C)(O)C12CC2	-22.1% (active)
CCOC(=O)/C(F)=C/C1CC1CCc1ccc(OCC)cc1 (stereo not drawn)	101%
O=C(NN1C(=O)/C(=C/C=C/c2ccc([N+](=O)[O-])o2)SC1=S)c1ccccc1O	-0.846% (active)
CC(=O)Nc1cccc(Nc2nc(NCc3ccccc3)c3ccccc3n2)c1	-64% (active)
Cc1ccc(C(SCCNCc2cc(N(C)C)ccn2)(c2ccccc2)c2ccccc2)cc1	-40.9% (active)
O=C1CCC(N2C(=O)c3cccc(NCCCCCC(=O)N4CCN(c5ccc6nc7c(nc6c5C(F)(F)F)C(=O)c5ncccc5C7=O)CC4)c3C2=O)C(=O)N1 (stereo not drawn)	-25.2% (active)
